Each structure is given as a SMILES string. Structures can show the parent of a compound that is named as a salt. ± gives the standard deviation of the averaged measurements. Over roughly 1,900 compounds, “normalised cell viability (NPI; 0 = phenylarsine oxide control, 1 = DMSO control)” has its median near 1; the lowest 2% begin near 0.039. The sample as a whole holds a higher share of the lowest values than the screen did.

Among the data in the supplement of paper PMC8285479 are normalised cell viability values, retold here.

This experiment relates to NCI-H1944. Kind of experiment: normalised cell viability (NPI; 0 = phenylarsine oxide control, 1 = DMSO control) (fraction of DMSO control); NCI-H1944 is a non-small cell lung cancer line; higher = more viable cells (less compound toxicity). Particulars: 6 days.
Setting [1] is: glucocorticoid arm: hydrocortisone 2.75 uM co-treatment, compound 1 µM.
The mark [2] stands for this setting: glucocorticoid arm: hydrocortisone 2.75 uM co-treatment, compound 5 µM.
[3] abbreviates: glucocorticoid arm: hydrocortisone 2.75 uM pre-treated 2 days and continued, compound 1 µM.
Where [4] appears, read: glucocorticoid arm: hydrocortisone 2.75 uM pre-treated 2 days and continued, compound 5 µM.
[5] abbreviates: glucocorticoid arm: vehicle, compound 1 µM.
The mark [6] stands for this setting: glucocorticoid arm: vehicle, compound 5 µM.
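Further: CTB read-out in 384-well plates, triplicate wells, NPI normalised per plate against 1 µM phenylarsine oxide (0) and 0.1% DMSO (1) controls.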

For the molecule `CC(=O)O[C@@]12CO[C@@H]1C[C@H](O)[C@@]1(C)C(=O)[C@H](O)C3=C(C)[C@@H](OC(=O)[C@H](O)[C@@H](NC(=O)OC(C)(C)C)c4ccccc4)C[C@@](O)([C@@H](OC(=O)c4ccccc4)[C@H]21)C3(C)C` [Docetaxel], the normalised cell viability was 0.159 ± 0.0035 under setting [1]; 0.163 ± 0.0095 under setting [2]; 0.462 ± 0.023 under setting [3]; 0.518 ± 0.015 under setting [4]; 0.049 ± 0.0034 under setting [5]; 0.0428 ± 0.0097 under setting [6].
As for `CO[C@H]1C(=O)[C@]2(C)[C@@H](OC)C[C@H]3OC[C@@]3(OC(C)=O)[C@H]2[C@H](OC(=O)c2ccccc2)[C@]2(O)C[C@H](OC(=O)[C@H](O)[C@@H](NC(=O)OC(C)(C)C)c3ccccc3)C(C)=C1C2(C)C` [Cabazitaxel], the normalised cell viability under setting [1] came out at 0.191 ± 0.012; the normalised cell viability under setting [2] worked out at 1.05 ± 0.021; the normalised cell viability under setting [3] stood at 0.468 ± 0.0065; the normalised cell viability under setting [4] is 1.05 ± 0.015; the normalised cell viability under setting [5] came to 0.0505 ± 0.01; the normalised cell viability under setting [6] was 1.007 ± 0.0058.
As for `CC(=O)O[C@H]1C(=O)[C@@]2(C)[C@H]([C@H](OC(=O)c3ccccc3)[C@]3(O)C[C@H](OC(=O)[C@H](O)[C@@H](NC(=O)c4ccccc4)c4ccccc4)C(C)=C1C3(C)C)[C@]1(OC(C)=O)CO[C@@H]1C[C@@H]2O` [Taxol], the normalised cell viability under setting [1] came out at 0.122 ± 0.012; the normalised cell viability under setting [2] came out at 0.117 ± 0.015; the normalised cell viability under setting [3] is 0.8513 ± 0.0064; the normalised cell viability under setting [4] is 0.802 ± 0.051; the normalised cell viability under setting [5] worked out at 0.0515 ± 0.0084; the normalised cell viability under setting [6] worked out at 0.0382 ± 0.0051.
On to `CC(=O)O[C@H]1C(=O)[C@@]2(C)[C@H]([C@H](OC(=O)c3ccccc3)[C@]3(O)C[C@H](OC(=O)[C@H](O)[C@@H](NC(=O)c4ccccc4)c4ccccc4)C(C)=C1C3(C)C)[C@]1(OC(C)=O)CO[C@@H]1C[C@@H]2O` [Paclitaxel; Taxol], for which the normalised cell viability under setting [1] came to 0.131 ± 0.0057; the normalised cell viability under setting [2] came out at 1.03 ± 0.01; the normalised cell viability under setting [3] is 0.466 ± 0.032; the normalised cell viability under setting [4] was determined as 1.02 ± 0.011; the normalised cell viability under setting [5] turned out to be 0.0302 ± 0.0049; the normalised cell viability under setting [6] stood at 1.01 ± 0.01.
As for `COC(=O)C1=C(C)NC(C)=C([N+](=O)[O-])C1c1ccccc1C(F)(F)F` (racemic), the normalised cell viability reads like this: under setting [1], 0.99 ± 0.0072; under setting [2], 0.942 ± 0.02; under setting [3], 0.9753 ± 0.0031; under setting [4], 0.9355 ± 0.00071; under setting [5], 0.962 ± 0.01; under setting [6], 0.947 ± 0.011.
Consider `CCC1=C[C@@H]2CN(C1)Cc1c([nH]c3ccccc13)[C@@](C(=O)OC)(c1cc3c(cc1OC)N(C)[C@H]1[C@@](O)(C(=O)OC)[C@H](OC(C)=O)[C@]4(CC)C=CCN5CC[C@]31[C@@H]54)C2` [Vinorelbine tartrate], for which the normalised cell viability under setting [1] was 0.327 ± 0.0017; the normalised cell viability under setting [2] turned out to be 0.35 ± 0.02; the normalised cell viability under setting [3] stood at 0.629 ± 0.017; the normalised cell viability under setting [4] was found to be 0.683 ± 0.036; the normalised cell viability under setting [5] worked out at 0.0577 ± 0.0028; the normalised cell viability under setting [6] came to 0.0356 ± 0.0026.
Regarding `CC[C@]1(O)C[C@@H]2CN(CCc3c([nH]c4ccccc34)[C@@](C(=O)OC)(c3cc4c(cc3OC)N(C)[C@H]3[C@@](O)(C(=O)OC)[C@H](OC(C)=O)[C@]5(CC)C=CCN6CC[C@]43[C@@H]65)C2)C1` [Vinblastine sulfate salt], the normalised cell viability under setting [1] amounted to 0.361 ± 0.02; the normalised cell viability under setting [2] was found to be 0.337 ± 0.021; the normalised cell viability under setting [3] was 0.795 ± 0.17; the normalised cell viability under setting [4] worked out at 0.94 ± 0.023; the normalised cell viability under setting [5] is 0.0757 ± 0.0017; the normalised cell viability under setting [6] stood at 0.0495 ± 0.005.
Consider `CC[C@]1(O)C[C@@H]2CN(CCc3c([nH]c4ccccc34)[C@@](C(=O)OC)(c3cc4c(cc3OC)N(C)[C@H]3[C@@](O)(C(=O)OC)[C@H](OC(C)=O)[C@]5(CC)C=CCN6CC[C@]43[C@@H]65)C2)C1` [Vinblastine sulfate salt; Vinblastine sulfate], for which the normalised cell viability runs as follows: under setting [1], 0.354 ± 0.019; under setting [2], 1.023 ± 0.0058; under setting [3], 0.621 ± 0.029; under setting [4], 1.03 ± 0.027; under setting [5], 0.0439 ± 0.00099; under setting [6], 1.017 ± 0.0058.
Turning to `C=CCN1CCc2c(cc(O)c(O)c2Br)[C@@H](c2ccccc2)C1` [R(+)-6-Bromo-APB hydrobromide], the normalised cell viability by setting is: under setting [1], 0.986 ± 0.017; under setting [2], 1.01; under setting [3], 0.989 ± 0.0095; under setting [4], 1 ± 0.011; under setting [5], 0.976 ± 0.011; under setting [6], 0.9827 ± 0.0035.
With `COc1c/c(=C2\C=c3ccccc3=N2)[nH]/c1=C\c1[nH]c(C)cc1C` [Obatoclax mesylate (GX15-070)], the normalised cell viability is, setting by setting: under setting [1], 0.972 ± 0.014; under setting [2], 0.42 ± 0.019; under setting [3], 1 ± 0.0087; under setting [4], 1.03 ± 0.015; under setting [5], 0.564 ± 0.07; under setting [6], 0.0292 ± 0.0041.
For the molecule `Cc1cc(C)c(/C=C2\C(=O)Nc3ccccc32)[nH]1` [Semaxanib (SU5416)], the normalised cell viability under setting [1] came out at 1.09 ± 0.011; the normalised cell viability under setting [2] is 1.15 ± 0.046; the normalised cell viability under setting [3] is 1.09 ± 0.011; the normalised cell viability under setting [4] amounted to 1.11 ± 0.017; the normalised cell viability under setting [5] came out at 1.023 ± 0.0058; the normalised cell viability under setting [6] is 1.027 ± 0.0058.
With `Cc1cc(C)c(/C=C2\C(=O)Nc3ccccc32)[nH]1`, the normalised cell viability runs as follows: under setting [1], 1.06 ± 0.01; under setting [2], 1.09 ± 0.015; under setting [3], 1.07 ± 0.044; under setting [4], 1.12 ± 0.017; under setting [5], 1.03; under setting [6], 1.03 ± 0.011.
With `O=C(O)CCC(NC(=O)c1ccccc1C(=O)O)C(=O)O` [Phthalamoyl-L-glutamic acid trisodium], the normalised cell viability under setting [1] came out at 0.9933 ± 0.0031; the normalised cell viability under setting [2] is 1.06 ± 0.021; the normalised cell viability under setting [3] was 0.869 ± 0.23; the normalised cell viability under setting [4] is 1.03 ± 0.025; the normalised cell viability under setting [5] was found to be 0.997 ± 0.0052; the normalised cell viability under setting [6] stood at 1.006 ± 0.0063.
Turning to `CC(NC(=O)Cc1cc(F)cc(F)c1)C(=O)NC1C(=O)N(C)c2ccccc2-c2ccccc21` (configuration not stated), the normalised cell viability was found to be 0.977 ± 0.0072 under setting [1]; 0.998 ± 0.0035 under setting [2]; 0.983 ± 0.015 under setting [3]; 0.999 ± 0.019 under setting [4]; 0.9847 ± 0.0057 under setting [5]; 0.9813 ± 0.007 under setting [6].
Turning to `COc1cc(=O)n(C)c2c(OCC(O)C(C)(C)O)cccc12` (configuration not stated) [Foliosidine], the normalised cell viability is, setting by setting: under setting [1], 1.005 ± 0.0081; under setting [2], 0.99 ± 0.01; under setting [3], 0.9877 ± 0.0067; under setting [4], 0.981 ± 0.012; under setting [5], 0.998 ± 0.011; under setting [6], 0.9963 ± 0.0021.
As to `CC(C)(C)OC(=O)Nc1ccc(-c2cc(C(=O)NCCCCCCC(=O)NO)no2)cc1`, the normalised cell viability worked out at 0.9572 ± 0.0081 under setting [1]; 0.244 ± 0.23 under setting [2]; 0.991 ± 0.025 under setting [3]; 0.677 ± 0.31 under setting [4]; 0.806 ± 0.15 under setting [5]; 0.0189 ± 0.02 under setting [6].
For `O=C(CCCCCCC(=O)Nc1ccccc1)NO`, the normalised cell viability runs as follows: under setting [1], 0.959 ± 0.016; under setting [2], 0.569 ± 0.04; under setting [3], 0.978 ± 0.013; under setting [4], 0.912 ± 0.015; under setting [5], 0.969 ± 0.011; under setting [6], 0.075 ± 0.0018.
On to `O=C(CCCCCCC(=O)Nc1ccccc1)NO` [Vorinostat; SAHA], for which the normalised cell viability under setting [1] turned out to be 0.928 ± 0.018; the normalised cell viability under setting [2] came to 1.04 ± 0.04; the normalised cell viability under setting [3] came to 0.95 ± 0.0036; the normalised cell viability under setting [4] was found to be 1.02; the normalised cell viability under setting [5] is 0.995 ± 0.015; the normalised cell viability under setting [6] came out at 0.9983 ± 0.0029.
On to `O=C(CCCCCCC(=O)Nc1ccccc1)NO` [Vorinostat (SAHA, MK0683)], for which the normalised cell viability stood at 0.94 ± 0.017 under setting [1]; 0.585 ± 0.025 under setting [2]; 0.959 ± 0.0017 under setting [3]; 0.955 ± 0.048 under setting [4]; 1.003 ± 0.0058 under setting [5]; 0.0617 ± 0.0036 under setting [6].
For `N=C(N)NCCC[C@H](N)C(=O)O` [L-Arginine], the normalised cell viability worked out at 1 ± 0.018 under setting [1]; 0.997 ± 0.0027 under setting [2]; 0.994 ± 0.0066 under setting [3]; 1 ± 0.011 under setting [4]; 0.986 ± 0.0085 under setting [5]; 1.001 ± 0.0081 under setting [6].
For `CC1(C)CNc2cc(NC(=O)c3cccnc3NCc3ccncc3)ccc21` [Motesanib Diphosphate], the normalised cell viability by setting is: under setting [1], 1.02 ± 0.011; under setting [2], 1 ± 0.031; under setting [3], 1 ± 0.012; under setting [4], 0.992 ± 0.026; under setting [5], 1.001 ± 0.0076; under setting [6], 1.002 ± 0.0076.
Take `O=C1NC(=O)C(=Cc2ccc(-c3ccc(F)cc3)o2)S1` (stereo in doubt): the normalised cell viability amounted to 1 ± 0.018 under setting [1]; 1 ± 0.014 under setting [2]; 0.996 ± 0.013 under setting [3]; 1.01 under setting [4]; 0.991 ± 0.0027 under setting [5]; 0.9913 ± 0.0083 under setting [6].
